# Measured values as given in the supplement of paper PMC6992640.
# ± gives the standard deviation of the averaged measurements.
# Columns and labels:
# Assay in all cases: cell viability (% of vehicle); higher = less cytotoxic
# Conditions in all cases: 10 µM; 72 h
# [1] = system: HCI01 (cells of a triple-negative basal-like breast cancer xenograft)
# [2] = system: HCI03 (cells of an ER-positive luminal breast cancer xenograft)
# [3] = system: HCI09 (cells of a triple-negative luminal androgen receptor type breast cancer xenograft)
# [4] = system: HCI11 (cells of an ER-positive luminal breast cancer xenograft)
# [5] = system: HCI13 (cells of an ER-positive luminal breast cancer xenograft)
# [6] = system: HCI16 (cells of a triple-negative basal-like breast cancer xenograft)
# [7] = system: UCD52 (cells of a triple-negative basal-like breast cancer xenograft)
# [8] = system: WHIM2 (cells of a triple-negative basal-like breast cancer xenograft)
# [9] = system: WHIM30 (cells of a triple-negative basal-like breast cancer xenograft)
# 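Further: PDX cells carrying CMV promoter-driven luciferase, viability read as total photon flux per second by IVIS imaging following D-luciferin, vehicle control 0.1% DMSO.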
SMILES,cell viability [1],cell viability [2],cell viability [3],cell viability [4],cell viability [5],cell viability [6],cell viability [7],cell viability [8],cell viability [9]
C[N+](C)(C)CCOC(N)=O.[Cl-] [Carbamoylcholine chloride],108 ± 11,120,89.4 ± 1.1,71.4,112 ± 4.6,124,95.6 ± 2.4,127 ± 7,98.9 ± 1.4
C#CCC(Cc1cnc2nc(N)nc(N)c2n1)c1ccc(C(=O)NC(CCC(=O)O)C(=O)O)cc1 (stereo unspecified) [Pralatrexate],134 ± 15,117,102 ± 11,115,157 ± 27,103,110 ± 8.8,121 ± 10,117 ± 4.2
CC(=O)O.CC(=O)O.CCC(C)CC(C)CCCCCCCCC(=O)NC1CC(O)C(NCCN)NC(=O)C2C(O)CCN2C(=O)C(C(O)CCN)NC(=O)C(C(O)C(O)c2ccc(O)cc2)NC(=O)C2CC(O)CN2C(=O)C(C(C)O)NC1=O (stereo unspecified) [Caspofungin Acetate],58.7 ± 28,115,84.5 ± 9.6,84.4,88 ± 5.7,115,71.4 ± 2.7,94.1 ± 40,119 ± 2.4
Cc1ccnc2c1NC(=O)c1cccnc1N2C1CC1 [Nevirapine],112 ± 2.5,105,122 ± 49,113,96.5 ± 3.9,96,96.8 ± 6.9,93.1 ± 23,130 ± 5.6
CC(Nc1ncnc2nc[nH]c12)c1cc2cccc(Cl)c2c(=O)n1-c1ccccc1 (stereo unspecified),91.5 ± 1.5,53.1,71.9 ± 26,66.4,45.8 ± 4.9,81.8,67.3 ± 1.7,51.1 ± 15,95.3 ± 2.1
Cc1ccc(-n2nc(C(C)(C)C)cc2NC(=O)Nc2ccc(OCCN3CCOCC3)c3ccccc23)cc1 [BIRB 796 (Doramapimod)],138 ± 41,89.6,93.5 ± 19,71.1,48.5 ± 3.4,87.4,62.1 ± 7,89.8 ± 8,103 ± 18
C=C1c2cccc(O)c2C(O)=C2C(=O)C3(O)C(O)=C(C(N)=O)C(=O)C(N(C)C)C3C(O)C12.Cl (stereo unspecified) [Methacycline HCl],114 ± 4.2,128,104 ± 5.9,81.8,140 ± 12,158,111 ± 5.5,94.3 ± 2,121 ± 2.4
CCCCNC(=O)NS(=O)(=O)c1ccc(C)cc1 [Tolbutamide],80.9 ± 42,118,91.4 ± 5.3,83.6,88.9 ± 3.6,101,96.6 ± 5.1,105 ± 25,101 ± 8.5
COC(=O)C1C2CC3c4[nH]c5cc(OC)ccc5c4CCN3CC2CC(OC(=O)c2cc(OC)c(OC)c(OC)c2)C1OC.Cl (stereo unspecified) [Reserpine hydrochloride],109 ± 8.9,114,66.7 ± 3.4,97.6,124 ± 17,87.9,79.9 ± 1.5,92.6 ± 19,78.4 ± 6.3
CN1CCCN=C1C=Cc1cccs1.O=C(O)c1cc2ccccc2c(Cc2c(O)c(C(=O)O)cc3ccccc23)c1O [Pyrantel Pamoate],82.3 ± 44,117,114 ± 12,101,146 ± 13,109,99.5 ± 12,95.8 ± 17,130 ± 3
COc1cc(Nc2ncc(F)c(Nc3ccc4c(n3)N(COP(=O)([O-])[O-])C(=O)C(C)(C)O4)n2)cc(OC)c1OC.[Na+].[Na+] [R788 disodium],86.4 ± 12,76.8,95.4 ± 11,86.8,86.4 ± 11,64.5,58 ± 4,79.4 ± 16,91.9 ± 3.2
CC1C(=O)OC2CC34C5CC(C(C)(C)C)C36C(OC(=O)C6O)OC4(C(=O)O5)C21O (stereo unspecified) [Ginkgolide A],98.9 ± 14,112,97.3 ± 6.1,96.5,114 ± 6,116,91.6 ± 10,101 ± 12,91.5 ± 9.4
CO[C@H]1O[C@@H]2OC3(C)CC[C@H]4[C@H](C)CC[C@@H]([C@H]1C)[C@@]24OO3 [Artemether],116 ± 31,121,94.4 ± 26,102,95.8 ± 0.62,106,97.88 ± 0.13,97.7 ± 8.3,75.18 ± 0.081
CCOc1ccc(NC(C)=O)cc1 [Phenacetin],139 ± 6,136,96.9 ± 17,96.7,102 ± 3.9,122,82 ± 12,98.7 ± 10,94.4 ± 11
C#CC1(OC(C)=O)CCC2C3CCC4=CC(OC(C)=O)CCC4C3CCC21C (stereo unspecified) [Ethynodiol diacetate],136 ± 22,118,86.3 ± 5.5,73.4,142 ± 16,136,84.9 ± 5.6,107 ± 17,112 ± 16
COC(=O)NC(C(=O)NC(Cc1ccccc1)C(O)CN(Cc1ccc(-c2ccccn2)cc1)NC(=O)C(NC(=O)OC)C(C)(C)C)C(C)(C)C.O=S(=O)(O)O (stereo unspecified),134 ± 8.2,135,74.8 ± 2.8,140,100 ± 5.6,138,113 ± 14,90 ± 6.2,148 ± 31
CC(C)CC(N)=O [Isovaleramide],103 ± 22,132,97.6 ± 3.4,98.5,104 ± 13,94.6,99.9 ± 2,98.5 ± 13,96.1 ± 7.9
CCCc1ncc(C[n+]2ccccc2C)c(N)n1.Cl.[Cl-] [Amprolium HCl],129 ± 15,135,102 ± 4.4,104,128 ± 7,145,71.4 ± 27,110 ± 7.3,99.4 ± 13
NC(=O)C(CCC(F)(F)F)N(Cc1ccc(-c2ncon2)cc1F)S(=O)(=O)c1ccc(Cl)cc1 (stereo unspecified),96 ± 23,142,67.5 ± 2.2,75.5,102 ± 16,96.7,81.58 ± 0.81,107.6 ± 0.73,124 ± 13
